Here are results for one molecule from the supplement of paper PMC8728848.

Shown is part of a subset that was picked to be rich in the strongest signals.

What all share (test): glycan array binding signal (z-score within array); higher = stronger binding
Conditions in all cases: glycan notation: IUPAC condensed, linker removed

Assay [1] concerns the target Fuc(a1-2)Gal(b1-4)Glc. The essentials:
(§1)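 The binding signal is a Z-score computed within each array and averaged over linkers. Arrays of the same protein sequence at different concentrations or buffers were also averaged together. Data originate from 3228 arrays in the Consortium for Functional Glycomics database, kept only where the protein sequence was available.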

For assay [2], the target named is Fuc(a1-2)Gal(b1-4)GlcNAc. The procedure, abridged:
as §1

The target of assay [3] is Fuc(a1-2)Gal(b1-4)[Fuc(a1-3)]GlcNAc(b1-3)Gal(b1-4)[Fuc(a1-3)]GlcNAc(b1-3)Gal(b1-4)[Fuc(a1-3)]GlcNAc. The procedure, abridged: as §1
In assay [4] the target is Fuc(a1-2)Gal(b1-4)[Fuc(a1-3)]GlcNAc(b1-3)GalNAc. The essentials: as §1
In assay [5] the target is Fuc(a1-2)[Gal(a1-3)]Gal(b1-4)GlcNAc(b1-2)Man(a1-3)[Fuc(a1-2)[Gal(a1-3)]Gal(b1-4)GlcNAc(b1-2)Man(a1-6)]Man(b1-4)GlcNAc(b1-4)[Fuc(a1-6)]GlcNAc. The procedure, abridged: as §1
Assay [6] concerns the target Fuc(a1-2)[Gal(a1-3)]Gal(b1-4)[Fuc(a1-3)]Glc. The procedure, abridged: as §1
Assay [7] has as its target Fuc(a1-2)[Gal(a1-3)]Gal(b1-4)[Fuc(a1-3)]GlcNAc. The essentials: as §1
The target of assay [8] is Fuc(a1-2)[GalNAc(a1-3)]Gal(b1-3)GlcNAc(b1-6)GalNAc. The procedure, abridged: as §1
Assay [9] has as its target Fuc(a1-2)[GalNAc(a1-3)]Gal(b1-4)[Fuc(a1-3)]GlcNAc(b1-3)GalNAc. The essentials:
as §1

In assay [10] the target is Fuc(a1-2)[GalNAc(b1-3)]Gal. The essentials:
as §1

Assay [11] deals with Gal(a1-3)Gal(b1-3)GlcNAc(b1-2)Man(a1-3)[Gal(a1-3)Gal(b1-3)GlcNAc(b1-2)Man(a1-6)]Man(b1-4)GlcNAc(b1-4)GlcNAc. The procedure, abridged:
as §1

The target in assay [12] is Gal(a1-3)Gal(b1-3)[Fuc(a1-4)]GlcNAc(b1-2)Man(a1-3)[Gal(a1-3)Gal(b1-3)[Fuc(a1-4)]GlcNAc(b1-2)Man(a1-6)]Man(b1-4)GlcNAc(b1-4)GlcNAc. The procedure, abridged:
as §1

Assay [13] has as its target Gal(a1-3)Gal(b1-4)GlcNAc. The essentials: as §1
In assay [14] the target is Gal(b1-3)GlcNAc(b1-2)Man(a1-3)[GlcNAc(b1-4)][Gal(b1-3)GlcNAc(b1-2)Man(a1-6)]Man(b1-4)GlcNAc(b1-4)GlcNAc. The essentials:
as §1

Assay [15] addresses Gal(b1-3)GlcNAc(b1-3)Gal(b1-4)GlcNAc(b1-2)[Gal(b1-3)GlcNAc(b1-3)Gal(b1-4)GlcNAc(b1-6)]Man(a1-6)[Gal(b1-3)GlcNAc(b1-3)Gal(b1-4)GlcNAc(b1-2)Man(a1-3)]Man(b1-4)GlcNAc(b1-4)[Fuc(a1-6)]GlcNAc. The procedure, abridged: as §1
Assay [16] deals with Gal(b1-4)GlcNAc(b1-2)Man(a1-3)[Gal(b1-4)GlcNAc(b1-2)Man(a1-6)]Man(b1-4)GlcNAc(b1-4)[Fuc(a1-6)]GlcNAc. The procedure, abridged:
as §1

Assay [17] deals with Gal(b1-4)GlcNAc(b1-3)Gal(b1-4)GlcNAc(b1-2)[Gal(b1-4)GlcNAc(b1-3)Gal(b1-4)GlcNAc(b1-6)]Man(a1-6)[Gal(b1-4)GlcNAc(b1-3)Gal(b1-4)GlcNAc(b1-2)Man(a1-3)]Man(b1-4)GlcNAc(b1-4)GlcNAc. The essentials:
as §1

The target in assay [18] is Gal(b1-4)GlcNAc(b1-3)Gal(b1-4)GlcNAc(b1-2)[Gal(b1-4)GlcNAc(b1-3)Gal(b1-4)GlcNAc(b1-6)]Man(a1-6)[Gal(b1-4)GlcNAc(b1-3)Gal(b1-4)GlcNAc(b1-2)Man(a1-3)]Man(b1-4)GlcNAc(b1-4)[Fuc(a1-6)]GlcNAc. The procedure, abridged: as §1
Assay [19] deals with Gal(b1-4)GlcNAc(b1-3)Gal(b1-4)GlcNAc(b1-3)Gal(b1-4)GlcNAc(b1-3)Gal(b1-4)GlcNAc(b1-3)Gal(b1-4)GlcNAc(b1-2)[Gal(b1-4)GlcNAc(b1-3)Gal(b1-4)GlcNAc(b1-3)Gal(b1-4)GlcNAc(b1-3)Gal(b1-4)GlcNAc(b1-3)Gal(b1-4)GlcNAc(b1-6)]Man(a1-6)[Gal(b1-4)GlcNAc(b1-3)Gal(b1-4)GlcNAc(b1-3)Gal(b1-4)GlcNAc(b1-3)Gal(b1-4)GlcNAc(b1-3)Gal(b1-4)GlcNAc(b1-2)Man(a1-3)]Man(b1-4)GlcNAc(b1-4)[Fuc(a1-6)]GlcNAc. The procedure, abridged:
as §1

Assay [20] concerns the target Gal3S(b1-4)[Fuc(a1-3)]GlcNAc6S. The essentials: as §1
In assay [21] the target is Gal6S(b1-4)Glc6S. The essentials: as §1
The target in assay [22] is Glc(a1-6)Glc(a1-6)Glc(a1-6)Glc. The essentials:
as §1

Assay [23] concerns the target GlcA3S(b1-3)Gal(b1-4)GlcNAc(b1-3)Gal(b1-4)Glc. The procedure, abridged: as §1
Assay [24] addresses GlcNAc(b1-2)Man(a1-3)[GlcNAc(b1-2)Man(a1-6)]Man(b1-4)GlcNAc(b1-4)[Fuc(a1-6)]GlcNAc. The essentials: as §1

B1: Nc3LysM (protein)
chain: QFTVPPDTTAEPNTIKTCTWWHVAGSGDSCTSIASTYGITSEQFARWDMETTDSPKNPSVATACKLTVGNSYCIENNFGQDDPPTPSISSSTLIGTATTSTTASTTTGNGISTPTPIQEGMETATTTTSSGNGITTPTPTQAGMETVGNCDRFHLVKSGDQCGTIASTYGITLANFYSWNPAVGTSCQSLWLDTYVCVRTIGFVPPKTTTTTTKKPTSTTSAGGVATPTPTQPGMETVSGCKKFHKGRGNVSTVASGDQCGTIATRYGISLANFYSWNPAVGSSCQTLWLDYYVCVGR
Turning to B1, the “glycan array binding signal (z-score)” value was 0.401 in assay [1]; -0.219 in assay [2]; 0.172 in assay [3]; -0.251 in assay [4]; -0.173 in [5]; 0.064 in assay [6]. Also, the “glycan array binding signal (z-score)” value in assay [7] was -0.157; in [8], -0.237; in [9], -0.076; in assay [10], -0.092; in [11] it was 0.295; in assay [12], 0.161. The “glycan array binding signal (z-score)” value in [13] is 0.019; in assay [14], 0.083; in assay [15] it was 0.304; in assay [16], -0.048; in assay [17], 0.008; in assay [18] it was -0.048. Also, the “glycan array binding signal (z-score)” value is 0.342 in assay [19]; 0.178 in assay [20]; 0.307 in assay [21]; 0.326 in assay [22]; -0.126 in [23]; 0.106 in assay [24].
